The panel holds about 83,000 compounds, 20% with a hit somewhere; the sample as a whole holds those more often.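 Treatment: one concentration, 48 hours, 96-well format. Scoring: percent growth, with anything below 10 considered active.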 Active and inactive are the calls of the source.
Tests used:
Assay in all cases: NCI-60 one-dose screen, 48 h (100 = growth as untreated, 0 = no growth, -100 = all killed)
Settings in all cases: 10 µM
SK-MEL-2 melanoma = system: SK-MEL-2 melanoma
EKVX NSCLC = system: EKVX NSCLC
SN12C renal = system: SN12C renal
UO-31 renal = system: UO-31 renal
TK-10 renal = system: TK-10 renal
ACHN renal = system: ACHN renal
CAKI-1 renal = system: CAKI-1 renal
A498 renal = system: A498 renal
CCRF-CEM leukemia = system: CCRF-CEM leukemia
SR leukemia = system: SR leukemia
RPMI-8226 leukemia = system: RPMI-8226 leukemia
OVCAR-8 ovarian = system: OVCAR-8 ovarian
OVCAR-5 ovarian = system: OVCAR-5 ovarian
OVCAR-4 ovarian = system: OVCAR-4 ovarian
SK-OV-3 ovarian = system: SK-OV-3 ovarian
IGROV1 ovarian = system: IGROV1 ovarian
OVCAR-3 ovarian = system: OVCAR-3 ovarian
HS 578T breast = system: HS 578T breast
NCI/ADR-RES ovarian = system: NCI/ADR-RES ovarian
MOLT-4 leukemia = system: MOLT-4 leukemia

Measured: growth

O=C(CSc1nnc(-c2c[nH]c3ccccc23)n1-c1ccccc1)Nc1ccc(C(=O)/C=C/c2ccc(Cl)cc2)cc1
inactive: SK-MEL-2 melanoma 87.6% | EKVX NSCLC 59% | SN12C renal 83% | UO-31 renal 45.8% | TK-10 renal 91.8% | ACHN renal 68.4% | CAKI-1 renal 68.2% | A498 renal 90.7% | CCRF-CEM leukemia 83.7% | SR leukemia 70.8% | OVCAR-8 ovarian 85.5% | OVCAR-5 ovarian 98.2% | OVCAR-4 ovarian 74.8% | SK-OV-3 ovarian 80.7% | IGROV1 ovarian 74.7% | OVCAR-3 ovarian 69.6% | HS 578T breast 73.2%
active: RPMI-8226 leukemia 4.94%

C/C(=N\N=C\c1ccc(Cl)c([N+](=O)[O-])c1)c1ccc2c(c1)Nc1ccccc1S2
active: OVCAR-8 ovarian 6.83% | HS 578T breast 0.197%
inactive: SK-MEL-2 melanoma 69.4% | EKVX NSCLC 48% | SN12C renal 37.2% | UO-31 renal 76.9% | TK-10 renal 77% | ACHN renal 45.6% | CAKI-1 renal 60.3% | A498 renal 91.8% | CCRF-CEM leukemia 56.4% | SR leukemia 44.1% | RPMI-8226 leukemia 33.3% | OVCAR-5 ovarian 72.8% | OVCAR-4 ovarian 23.7% | SK-OV-3 ovarian 94.8% | IGROV1 ovarian 60.3% | OVCAR-3 ovarian 27.5% | NCI/ADR-RES ovarian 11.7%

CN1CCN(c2ccc(C(=O)/C=C/c3cc(Br)ccc3F)cc2)CC1
active: CCRF-CEM leukemia -11.4% | RPMI-8226 leukemia -24.7%
inactive: SK-MEL-2 melanoma 107% | EKVX NSCLC 55.7% | SN12C renal 38.2% | UO-31 renal 44.2% | TK-10 renal 88.6% | ACHN renal 63.7% | CAKI-1 renal 50% | A498 renal 107% | MOLT-4 leukemia 24% | OVCAR-8 ovarian 64.2% | OVCAR-4 ovarian 59.6% | SK-OV-3 ovarian 44.4% | IGROV1 ovarian 33.1% | OVCAR-3 ovarian 33.8% | HS 578T breast 95.1% | NCI/ADR-RES ovarian 35.3%

O=C(NO)c1ccc(CN2CCN(c3nc(-c4ccccc4)c4ccccc4n3)CC2)cc1
active: UO-31 renal -11.6% | ACHN renal 4.08% | CAKI-1 renal 6.42% | SR leukemia 8.6% | OVCAR-8 ovarian 8.54% | SK-OV-3 ovarian -22.2% | NCI/ADR-RES ovarian -36.1%
inactive: SK-MEL-2 melanoma 67.4% | EKVX NSCLC 16% | SN12C renal 15.9% | TK-10 renal 19.7% | A498 renal 61.4% | CCRF-CEM leukemia 12% | RPMI-8226 leukemia 24.5% | OVCAR-5 ovarian 19.3% | OVCAR-4 ovarian 22.7% | IGROV1 ovarian 17.8% | OVCAR-3 ovarian 27.6% | HS 578T breast 49.1%

Cc1cc(C)cc(Oc2cccc(-c3c(C)nnn3C3CCN(CCN(C)C)CC3)n2)c1
active: CAKI-1 renal 7.83% | RPMI-8226 leukemia -12.1% | SK-OV-3 ovarian 9.31% | HS 578T breast 5.31%
inactive: SK-MEL-2 melanoma 38.7% | EKVX NSCLC 39.7% | SN12C renal 41.4% | UO-31 renal 15.8% | TK-10 renal 21.1% | ACHN renal 26.2% | A498 renal 56.4% | CCRF-CEM leukemia 16.7% | MOLT-4 leukemia 30.8% | OVCAR-5 ovarian 58% | OVCAR-4 ovarian 38.9% | IGROV1 ovarian 36.2% | OVCAR-3 ovarian 38%

COc1ccc(/C=C/C(=O)c2ccc(S(=O)(=O)NCCNc3nc(Nc4ccc(F)cc4)nc(N(C)C)n3)cc2)cc1
active: SR leukemia 3.4%
inactive: SK-MEL-2 melanoma 74.7% | EKVX NSCLC 34.1% | SN12C renal 14.5% | UO-31 renal 14% | TK-10 renal 70.3% | ACHN renal 16.2% | CAKI-1 renal 27.4% | A498 renal 47.9% | CCRF-CEM leukemia 16% | RPMI-8226 leukemia 10.5% | OVCAR-8 ovarian 50.6% | OVCAR-5 ovarian 42.5% | OVCAR-4 ovarian 21.8% | SK-OV-3 ovarian 76% | IGROV1 ovarian 43.6% | OVCAR-3 ovarian 15.7% | HS 578T breast 39% | NCI/ADR-RES ovarian 28.1%

O=C(N/N=C/c1ccc(-c2cccc([N+](=O)[O-])c2)o1)c1[nH]c2ccc(Br)cc2c1-c1ccccc1
inactive: SK-MEL-2 melanoma 22.8% | EKVX NSCLC 54.4% | UO-31 renal 38.9% | TK-10 renal 40.4% | ACHN renal 22.9% | CAKI-1 renal 21.4% | A498 renal 77.9% | RPMI-8226 leukemia 12% | OVCAR-5 ovarian 23.3% | OVCAR-4 ovarian 45.5% | SK-OV-3 ovarian 32.2% | IGROV1 ovarian 33.7%
active: SN12C renal 3.81% | CCRF-CEM leukemia -2.99% | MOLT-4 leukemia 4.53% | OVCAR-3 ovarian 1.91% | HS 578T breast -2.96%

COc1cccc2nc(Nc3ccc(F)c(NC(=O)c4ccc(CN5CCN(C)CC5)c(C(F)(F)F)c4)c3)ccc12
inactive: SK-MEL-2 melanoma 14.6% | EKVX NSCLC 13% | SN12C renal 26.8% | TK-10 renal 50.3% | A498 renal 77% | OVCAR-5 ovarian 72.5% | OVCAR-4 ovarian 32.6% | SK-OV-3 ovarian 53.8% | IGROV1 ovarian 29.3%
active: UO-31 renal 5.08% | ACHN renal 0.664% | CAKI-1 renal -2.36% | CCRF-CEM leukemia -3% | MOLT-4 leukemia -16.5% | RPMI-8226 leukemia -43.9% | OVCAR-3 ovarian -33.3% | HS 578T breast 6.57% | NCI/ADR-RES ovarian -3.12%

CCOC(=O)C(Cc1ccccc1)N1C(=O)/C(=C/N2N=C(c3ccc(OC)cc3)CC2c2ccc3ccccc3c2)SC1=S (configuration not stated)
inactive: UO-31 renal 16.2% | TK-10 renal 24.8% | ACHN renal 23.2% | CAKI-1 renal 24.8% | OVCAR-5 ovarian 39.3% | OVCAR-4 ovarian 35.1% | IGROV1 ovarian 13% | OVCAR-3 ovarian 15.1% | NCI/ADR-RES ovarian 54.1%
active: SK-MEL-2 melanoma -64.1% | EKVX NSCLC -7.27% | SN12C renal 8.88% | A498 renal -13.3% | CCRF-CEM leukemia 5.96% | MOLT-4 leukemia 4.16% | RPMI-8226 leukemia 4.07% | SK-OV-3 ovarian 9.93% | HS 578T breast 1.03%

COc1ccsc1/C=N/NC(=O)c1[nH]c2ccc(Br)cc2c1-c1ccccc1
active: SN12C renal -3.76% | ACHN renal -0.91% | CAKI-1 renal 3.46% | CCRF-CEM leukemia -12.5% | MOLT-4 leukemia -11.4% | RPMI-8226 leukemia -13.6% | NCI/ADR-RES ovarian -23.9%
inactive: SK-MEL-2 melanoma 20.7% | EKVX NSCLC 15.2% | UO-31 renal 11.4% | TK-10 renal 16.1% | A498 renal 20.3% | OVCAR-5 ovarian 26.6% | OVCAR-4 ovarian 22.1% | SK-OV-3 ovarian 20.9% | IGROV1 ovarian 22.6% | OVCAR-3 ovarian 25.8%

C=C1CCC2C3(C)COC(c4c(F)cccc4F)OC3CCC2(C)C1C/C=C1/C(=O)OCC1O (configuration not stated)
inactive: A498 renal 141% | CCRF-CEM leukemia 13.9% | MOLT-4 leukemia 11.4% | RPMI-8226 leukemia 15.3% | OVCAR-4 ovarian 12.4% | SK-OV-3 ovarian 54.7% | HS 578T breast 17.5%
active: SK-MEL-2 melanoma -44.7% | EKVX NSCLC 3.87% | SN12C renal -24.1% | UO-31 renal -91.6% | TK-10 renal -23.2% | ACHN renal -97.8% | CAKI-1 renal 2.15% | OVCAR-5 ovarian -10% | IGROV1 ovarian -26.7% | OVCAR-3 ovarian -67.9% | NCI/ADR-RES ovarian -15.1%

C=CCn1c(SCC(=O)Nc2ccc(C(=O)/C=C/c3ccccc3)cc2)nnc1-c1c[nH]c2ccccc12
active: RPMI-8226 leukemia 2.87%
inactive: SK-MEL-2 melanoma 58.3% | EKVX NSCLC 40.9% | SN12C renal 68.3% | UO-31 renal 31.2% | TK-10 renal 89.2% | ACHN renal 52.2% | CAKI-1 renal 57.3% | A498 renal 109% | CCRF-CEM leukemia 55.4% | SR leukemia 31.4% | OVCAR-8 ovarian 64.7% | OVCAR-5 ovarian 102% | OVCAR-4 ovarian 61.9% | SK-OV-3 ovarian 86.8% | IGROV1 ovarian 42% | OVCAR-3 ovarian 41.4% | HS 578T breast 70.5% | NCI/ADR-RES ovarian 85.4%

N#Cc1c(Cl)nc(SCc2ccc(F)cc2)nc1-c1ccc(F)cc1
inactive: SK-MEL-2 melanoma 97.9% | EKVX NSCLC 89.1% | SN12C renal 80.9% | UO-31 renal 87.1% | TK-10 renal 98.2% | ACHN renal 99.5% | CAKI-1 renal 94.9% | A498 renal 115% | CCRF-CEM leukemia 86.7% | MOLT-4 leukemia 80.6% | RPMI-8226 leukemia 91.4% | OVCAR-5 ovarian 95.6% | OVCAR-4 ovarian 95% | SK-OV-3 ovarian 103% | IGROV1 ovarian 109% | OVCAR-3 ovarian 111% | HS 578T breast 95.2% | NCI/ADR-RES ovarian 86.6%

O=c1oc2ccc(-c3ccc(F)cc3F)cc2c(=O)n1-c1ccc(Cl)c(C(F)(F)F)c1
active: SK-MEL-2 melanoma -62% | EKVX NSCLC -4.43% | SN12C renal -15% | UO-31 renal -3.08% | ACHN renal -10.9% | CAKI-1 renal -15.8% | A498 renal -17.6% | CCRF-CEM leukemia -5.71% | MOLT-4 leukemia -8.23% | RPMI-8226 leukemia -32.1% | OVCAR-5 ovarian -2.12% | SK-OV-3 ovarian -4.08% | HS 578T breast -0.864% | NCI/ADR-RES ovarian -12.2%
inactive: TK-10 renal 15.3% | OVCAR-4 ovarian 16.1% | IGROV1 ovarian 17.8% | OVCAR-3 ovarian 11.7%

Nc1n[nH]c2cccc(C#Cc3cccc(NC(=O)Nc4cc(C(F)(F)F)cc(C(F)(F)F)c4)c3)c12
active: SK-MEL-2 melanoma -96.8% | EKVX NSCLC -30.3% | SN12C renal -85.9% | UO-31 renal -52.5% | TK-10 renal -3.32% | ACHN renal -25.4% | CAKI-1 renal -15.6% | A498 renal -17.4% | CCRF-CEM leukemia -1.88% | MOLT-4 leukemia -1.46% | RPMI-8226 leukemia -16.3% | OVCAR-5 ovarian -46% | OVCAR-4 ovarian -3.45% | SK-OV-3 ovarian -28.9% | IGROV1 ovarian -66% | OVCAR-3 ovarian -20.4% | HS 578T breast -20.5% | NCI/ADR-RES ovarian -48.9%

COc1cc(/C=C/C(=O)c2cc(OC)c(OC)c(OC)c2)ccc1Oc1nc(Nc2ccc(F)cc2)nc(N(C)C)n1
inactive: EKVX NSCLC 20.6% | TK-10 renal 28.6% | CAKI-1 renal 11.5% | OVCAR-4 ovarian 18.4% | SK-OV-3 ovarian 49.5% | OVCAR-3 ovarian 12.1% | HS 578T breast 16.1%
active: SK-MEL-2 melanoma -49.4% | SN12C renal -89.3% | UO-31 renal -100% | ACHN renal -82.3% | A498 renal -1.01% | CCRF-CEM leukemia 3.77% | MOLT-4 leukemia 4.87% | RPMI-8226 leukemia -19.8% | IGROV1 ovarian -64.3% | NCI/ADR-RES ovarian -29.6%

NS(=O)(=O)c1ccc(N=Nc2c(O)n(CC(=O)Nc3ccccc3Br)c3ccccc23)cc1
inactive: EKVX NSCLC 49.1% | SN12C renal 47.6% | UO-31 renal 14.4% | TK-10 renal 63.3% | ACHN renal 13.9% | CAKI-1 renal 23.7% | A498 renal 94.1% | CCRF-CEM leukemia 57.2% | SR leukemia 41.3% | RPMI-8226 leukemia 37.3% | OVCAR-8 ovarian 18.6% | OVCAR-5 ovarian 70.2% | OVCAR-4 ovarian 69.4% | SK-OV-3 ovarian 41.5% | IGROV1 ovarian 26.4% | OVCAR-3 ovarian 45.7% | HS 578T breast 45.7% | NCI/ADR-RES ovarian 43.6%
active: SK-MEL-2 melanoma 1.95%

Source: PubChem BioAssay (NCI)
